Some of the results follow. A number with no mark means an inactive call. The source made the active and inactive calls.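 How the source made its calls: active means percent activation above the mean of DMSO-only control wells plus 3 SD of those wells (cut at about 18% in these data); inactive means the rest.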

The target of the assay is Neuropeptide Y receptor type 1 (Homo sapiens) (UniProt P25929). Kind of assay: human Y1 receptor agonism – cell-based, fluorescence, counter-screen for NPY-Y1 potentiator project, confirmation (AID 1697).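 Further: cells challenged with isoproterenol plus Ro 20-1724 with no NPY in test wells; Y1 agonism lowers isoproterenol-driven cAMP and reduces probe fluorescence.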 Particulars: HEK293 Y1-CNGC, membrane potential fluorescence, agonist mode; at 3.6 µM; hits give high values. In general terms: A counterscreen serves to expose hits that act by an unwanted route or on another target.
Neuropeptide Y receptor type 1 (Homo sapiens), sequence (P25929 whole entry, looked up): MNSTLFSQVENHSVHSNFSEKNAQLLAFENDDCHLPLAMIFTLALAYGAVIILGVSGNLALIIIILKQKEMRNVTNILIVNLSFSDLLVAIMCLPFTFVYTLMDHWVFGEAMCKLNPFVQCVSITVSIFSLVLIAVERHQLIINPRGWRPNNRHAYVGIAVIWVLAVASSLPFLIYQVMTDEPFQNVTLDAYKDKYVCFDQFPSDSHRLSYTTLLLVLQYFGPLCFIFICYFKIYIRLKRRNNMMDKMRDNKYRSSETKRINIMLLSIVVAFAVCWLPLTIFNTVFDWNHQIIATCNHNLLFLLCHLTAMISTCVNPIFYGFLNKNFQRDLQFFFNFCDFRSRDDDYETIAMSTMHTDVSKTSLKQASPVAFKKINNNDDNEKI
As for `N#Cc1ccc(C(=O)Nc2nc(-c3cccs3)c(C(=O)C(F)(F)F)s2)cc1`, the activation is -33.9%. The value for `O=[N+]([O-])c1cc(Cl)cc(/C=N/NC(=S)Nc2cc(S(=O)(=O)N3CCOCC3)ccc2Cl)c1O` was 77% (active). As to `Cc1cccc(OCC(O)CN2CCN(CCN3C(=O)c4cccc5cccc(c45)C3=O)CC2)c1C` (stereo unspecified), the activation is 45.1% (active). As for `CC(=O)c1ccc(NC(=O)C2CC(=O)Nc3nc4ccccc4n32)cc1` (stereo unspecified), the figure is 38% (active); as for `CSc1nc(-c2ccco2)nn1C(=O)c1ccccc1Cl`, 28.5% (active). The value for `CCn1c2ccccc2c2cc(NC(=O)Nc3ccc([N+](=O)[O-])cc3C)ccc21` was 11.8%; that for `O=C(c1cccs1)N1CCN(C(=O)N2CCOCC2)CC1` was -8.38%; that for `O=C(Nc1ccccc1C(F)(F)F)c1cc(-c2ccc(O)cc2)on1` was 9.5%. The value for `Cc1ccccc1NCC(=O)N/N=C\c1ccc([N+](=O)[O-])s1` was 40% (active).

As for `O=C(Nc1ccc2c(c1)CCC2)c1cccc(S(=O)(=O)Nc2ccccc2Cl)c1`, the activation is 3.19%.

For the compound `O=C1/C(=C/c2coc3ccc(O)cc3c2=O)SC(=S)N1c1ccccc1`, the activation is 16.8%. As to `CN1C(=O)c2ccccc2C(C(=O)NCCCN2CCCC2)C1c1c[nH]c2ccccc12` (stereo unspecified), the activation is -3%. As for `COC(=O)c1ccc(NC(=O)CN(c2ccc(C)cc2)S(=O)(=O)c2c(C)n[nH]c2C)cc1`, the figure is 45.3% (active).

For `COC(=O)c1sc(-c2ccc(C(C)(C)C)cc2)cc1NC(=O)/C=C/C(=O)O`, the activation was 26.9% (active).

Turning to `COCCn1nnnc1C(c1ccccc1Cl)N1CCN(c2ccccc2OC)CC1` (stereo unspecified), the activation is -0.37%. For `CC1=C/C(=N\OS(=O)(=O)c2ccccc2)C=CC1=O`, the activation is 14.2%.

Values taken from PubChem BioAssay AID1697 (The Scripps Research Institute Molecular Screening Center, 2009).
